Test [1] is described as follows: antimalarial activity against Dd2 strain (AID 2302;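 active = growth inhibition above 50% at the single 2 µM test dose, taken to imply half-maximal potency below 2 µM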;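 also: 0% = DMSO untreated growth and 100% = chloroquine plus artemisinin killed control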). The settings on record: P. falciparum Dd2 in RBCs, LDH growth readout, 72 h; at 2 µM; hits give high values.
Test [2] in a line: HepG2 cytotoxicity, primary screen, cytotoxicity control for P. falciparum antimalarial project, cell-based, ATP luminescence (AID 2303;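 active = inhibition above 50%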;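 also: 0% = DMSO wells and 100% = digitonin-killed cells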). The settings on record: HepG2 viability, 24-48 h, at 10 µM, hits give high values.
Test [3] deals with L-lactate dehydrogenase (Plasmodium falciparum (isolate CDC / Honduras)) (UniProt Q27743). Description: PfLDH activity inhibition – cell lysate, 3D7 strain, counter-screen for P. falciparum growth inhibition project (AID 2304).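 Also: 0% = vehicle and 100% = reference inhibitor.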 The settings on record: P. falciparum 3D7 crude extract, LDH APAD/NBT absorbance; at 2 µM; hits give high values. In general terms: The purpose of a counterscreen is to sort out artefacts and off-target activity.
Chain of L-lactate dehydrogenase (Plasmodium falciparum (isolate CDC / Honduras)) (Q27743 whole entry, looked up): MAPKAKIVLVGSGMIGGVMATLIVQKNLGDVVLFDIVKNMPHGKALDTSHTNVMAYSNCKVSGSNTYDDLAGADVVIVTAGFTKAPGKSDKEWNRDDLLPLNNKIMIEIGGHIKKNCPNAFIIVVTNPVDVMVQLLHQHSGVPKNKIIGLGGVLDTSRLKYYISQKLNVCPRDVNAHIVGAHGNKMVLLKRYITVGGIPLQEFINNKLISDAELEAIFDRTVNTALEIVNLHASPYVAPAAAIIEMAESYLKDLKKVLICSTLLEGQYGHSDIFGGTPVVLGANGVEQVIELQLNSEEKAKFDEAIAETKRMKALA

Test [4] in a line: inhibition of 3D7 malaria parasite growth – strain 3D7 (AID 2306).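 Also: 0% = DMSO wells and 100% = chloroquine plus artemisinin control wells.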 The settings on record: P. falciparum 3D7 erythrocytic growth, LDH absorbance, 72 h; at 2 µM; hits give high values.
For test [5], the target named is Calcium-dependent protein kinase 1 (Plasmodium falciparum (isolate 3D7)) (UniProt P62344). Description: PfCDPK1 kinase inhibitors, biochemical, TCAMS library (AID 1159585; cut-off not given, nearly all actives have IC50 up to about 0.98 µM;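 also: inhibitors leave more ATP so luminescence rises with inhibition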). The settings on record: recombinant PfCDPK1, Kinase-Glo ATP depletion luminescence. (In Kinase-Glo more light means more ATP remaining.)
Chain of Calcium-dependent protein kinase 1 (Plasmodium falciparum (isolate 3D7)) (P62344 whole entry, looked up): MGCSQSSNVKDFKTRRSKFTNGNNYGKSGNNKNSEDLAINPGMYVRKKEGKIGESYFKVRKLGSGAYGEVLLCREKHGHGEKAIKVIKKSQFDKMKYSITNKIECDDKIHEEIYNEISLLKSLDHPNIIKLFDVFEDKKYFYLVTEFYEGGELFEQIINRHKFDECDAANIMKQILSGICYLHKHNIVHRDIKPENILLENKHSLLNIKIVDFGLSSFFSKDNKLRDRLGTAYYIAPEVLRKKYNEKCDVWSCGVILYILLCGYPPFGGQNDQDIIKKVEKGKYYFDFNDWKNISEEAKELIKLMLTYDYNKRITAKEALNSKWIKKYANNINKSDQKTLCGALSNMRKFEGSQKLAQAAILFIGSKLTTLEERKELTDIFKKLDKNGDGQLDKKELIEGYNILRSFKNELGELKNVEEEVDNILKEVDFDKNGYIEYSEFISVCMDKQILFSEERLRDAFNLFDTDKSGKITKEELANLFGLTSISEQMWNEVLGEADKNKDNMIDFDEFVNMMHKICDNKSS
Test [6] deals with Plasmodium falciparum protein kinase 6 (PK6, PF3D7_1337100) (UniProt Q8IDW1). In words: PfPK6 kinase inhibitors, biochemical, TCAMS library (AID 1159586). The settings on record: recombinant PfPK6, Kinase-Glo ATP depletion luminescence.
Chain of Plasmodium falciparum protein kinase 6 (PK6, PF3D7_1337100) (Q8IDW1 1-305): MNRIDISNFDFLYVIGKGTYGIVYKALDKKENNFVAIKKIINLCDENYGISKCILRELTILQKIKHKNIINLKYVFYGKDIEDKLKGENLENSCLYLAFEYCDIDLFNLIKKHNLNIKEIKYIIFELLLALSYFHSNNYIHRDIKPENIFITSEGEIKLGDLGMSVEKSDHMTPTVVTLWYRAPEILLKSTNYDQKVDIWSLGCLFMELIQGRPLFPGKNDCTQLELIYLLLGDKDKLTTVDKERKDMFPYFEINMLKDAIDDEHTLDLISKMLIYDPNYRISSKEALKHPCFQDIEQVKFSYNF
Test [7] deals with Protein kinase 7 (PK7), Plasmodium falciparum 3D7 (PF3D7_0213400) (UniProt Q7YTF7). In words: inhibition of Plasmodium PK7 catalytic activity – biochemical, TCAMS antimalarial set, Kinase-Glo luminescence (AID 1159587). The settings on record: recombinant PfPK7, Kinase-Glo ATP depletion luminescence.
Chain of Protein kinase 7 (PK7), Plasmodium falciparum 3D7 (PF3D7_0213400) (Q7YTF7 1-343): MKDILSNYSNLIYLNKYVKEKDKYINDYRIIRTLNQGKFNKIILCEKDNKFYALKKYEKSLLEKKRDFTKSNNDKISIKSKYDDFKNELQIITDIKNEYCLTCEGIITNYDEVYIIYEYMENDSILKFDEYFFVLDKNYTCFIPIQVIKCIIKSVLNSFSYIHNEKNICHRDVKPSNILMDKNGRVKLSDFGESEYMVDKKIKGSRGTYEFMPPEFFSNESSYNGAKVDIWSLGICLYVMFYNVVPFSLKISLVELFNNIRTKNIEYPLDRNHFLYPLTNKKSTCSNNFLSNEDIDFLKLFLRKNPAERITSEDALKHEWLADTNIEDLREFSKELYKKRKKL
The target of test [8] is Calcium-dependent protein kinase 4 (Plasmodium falciparum (isolate 3D7)) (UniProt Q8IBS5). Description: PfCDPK4 kinase inhibitors, biochemical, TCAMS library (AID 1159588; cut-off not given, nearly all actives have IC50 up to about 0.91 µM). The settings on record: recombinant PfCDPK4, Kinase-Glo ATP depletion luminescence.
Chain of Calcium-dependent protein kinase 4 (Plasmodium falciparum (isolate 3D7)) (Q8IBS5 whole entry, looked up): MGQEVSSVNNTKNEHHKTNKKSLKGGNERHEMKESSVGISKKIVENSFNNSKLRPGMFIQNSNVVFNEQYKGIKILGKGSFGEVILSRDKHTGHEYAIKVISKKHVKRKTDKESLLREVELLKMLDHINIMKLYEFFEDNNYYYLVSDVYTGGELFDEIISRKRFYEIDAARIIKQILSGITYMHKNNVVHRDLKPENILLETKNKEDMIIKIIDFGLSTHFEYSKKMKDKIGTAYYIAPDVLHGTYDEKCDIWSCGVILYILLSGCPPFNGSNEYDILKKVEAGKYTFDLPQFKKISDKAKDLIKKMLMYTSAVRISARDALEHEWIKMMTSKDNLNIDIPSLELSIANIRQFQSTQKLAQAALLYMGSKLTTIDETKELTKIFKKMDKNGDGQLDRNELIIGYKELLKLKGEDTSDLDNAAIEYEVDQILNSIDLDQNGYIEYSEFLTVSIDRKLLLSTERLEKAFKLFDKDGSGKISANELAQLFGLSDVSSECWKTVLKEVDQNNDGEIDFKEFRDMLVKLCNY

Each structure is given as a SMILES string. A number with no mark means an inactive call. For some of these results: Potency and affinity values are given separately. The source made the active and inactive calls. Unless noted, no rule for the calls is given here.

With `COc1ccc(NC(=O)CCNc2cc(C)nc(NCCc3ccccc3)n2)cc1`, the values for the growth inhibition in test [1] and in test [4] were 0% and 85% (active), respectively. In addition, the inhibition – broadly, the drop in the measured response relative to a control, in per cent – in test [2] was 3%; in test [3] it was -2%. Further, the outcome in test [5], in test [6], in test [7] and in test [8] was inactive.

Take `Cc1cccc2c(C(=O)NC3CCN(Cc4ccccc4)CC3)cc(-c3cccnc3)nc12`: the growth inhibition in test [1] is 10%; in test [4] it was 81% (active). In addition, the inhibition in test [2] is 12%; in test [3], -2%. Besides, the outcome in test [5], in test [6], in test [7] and in test [8] was inactive.

Turning to `CCNc1cc(C(=O)N[C@@H](Cc2ccccc2)[C@H](O)CNC2CCCC2)cc(N2CCCC2=O)c1`, the growth inhibition in test [1] and in test [4] was 98% (active) throughout. In addition, the results for the inhibition in test [2] and in test [3] were 8% and 2%, respectively. Moreover, the outcome in test [5], in test [6], in test [7] and in test [8] was inactive.

With `CC1c2cccc(O)c2CCN1CCc1ccc(Cl)c(Cl)c1` (stereo not given), the growth inhibition in test [1] is 99% (active); in test [4] it was 102% (active). Also, the inhibition is 18% in test [2] and -1% in test [3]. The outcome in test [5], in test [6], in test [7] and in test [8] was inactive.

In the case of `COc1ccc2nccc([C@@H](O)CN3CCC(NC(=O)[C@@H]4Cc5ccccc5CN4C(=O)OC(C)(C)C)CC3)c2c1`, the growth inhibition in test [1] is 61% (active); in test [4], 92% (active). Moreover, the inhibition in test [2] was 15%; in test [3], 4%. Further, the outcome in test [5], in test [6], in test [7] and in test [8] was inactive.

For the molecule `COc1ccccc1CCNc1nc(C)cc(N[C@@H](CC(C)C)C(=O)NCc2cccs2)n1`, the growth inhibition in test [1] was 31%; in test [4] it was 96% (active). For the same molecule, the figures for the inhibition in test [2] and in test [3] were 20% and 0%, respectively. The outcome in test [5], in test [6], in test [7] and in test [8] was inactive.

Turning to `Fc1cccc(Nc2nc(NCCc3ccc(Cl)cc3)nc(Nc3cccc(F)c3)n2)c1`, the growth inhibition in test [1] was 30%; in test [4] it was 93% (active). The inhibition in test [2] is -3%; in test [3], 6%. The result in test [5], in test [6], in test [7] and in test [8] was inactive.

For the molecule `CC(C)[C@H](NC(=O)c1ccc(O)c(-c2cccc(C(F)(F)F)c2)c1)C(=O)NC1CCCc2ccccc21` (stereo not given in full), the growth inhibition in test [1] was 25%; in test [4], 82% (active). The inhibition in test [2] is 2%; in test [3], 7%. Further, the outcome in test [5], in test [6], in test [7] and in test [8] was inactive.

On to `Cc1cc(NN=Cc2ccc(F)cc2)c2cc(C(F)(F)F)ccc2n1`, for which the figures for the growth inhibition in test [1] and in test [4] were 99% (active) and 101% (active), respectively. The inhibition in test [2] was 2%; in test [3], -2%. The outcome in test [5], in test [6], in test [7] and in test [8] was inactive.

With `COC(=O)c1cccc(NC(=O)NC2CCN(c3ccnc(Nc4cc(OC)c(OC)c(OC)c4)n3)C2)c1` (stereo not given), the growth inhibition was 68% (active) in test [1] and 99% (active) in test [4]. Also, the inhibition in test [2] is 7%; in test [3] it was 3%. The outcome in test [5], in test [6], in test [7] and in test [8] was inactive.

With `CN(C)C=Nc1ccc(OCCCCCCOc2ccc(N=CN(C)C)cc2)cc1`, the growth inhibition in test [1] was 94% (active); in test [4] it was 101% (active). Further, the inhibition is 26% in test [2] and 6% in test [3]. In addition, the outcome in test [5], in test [6], in test [7] and in test [8] was inactive.

With `Cc1cccc2[nH]c(-c3ccc(-c4ccc(CN5CCN(C6CCN(C)CC6)CC5)cc4)cc3)nc12`, the growth inhibition in test [1] and in test [4] was 100% (active) each time. In addition, the inhibition in test [2] is 99% (active); in test [3] it was -5%. The result in test [5], in test [6], in test [7] and in test [8] was inactive.

As for `C=C[C@H]1CN(CCCCCCC)CC[C@H]1C[C@@H](Cc1ccnc2ccc(OC)cc12)OC(=O)[C@](OC)(c1ccccc1)C(F)(F)F`, the growth inhibition in test [1] and in test [4] was 96% (active) each time. Besides, the inhibition in test [2] is 12%; in test [3] it was 7%. Also, the result in test [5], in test [6], in test [7] and in test [8] was inactive.

In the case of `Cc1cccc2[nH]c(-c3ccc(-c4cccc(NC(=O)COc5ccccc5C(N)=O)c4)s3)nc12`, the growth inhibition in test [1] is 19%; in test [4] it was 99% (active). Further, the figures for the inhibition in test [2] and in test [3] were 80% (active) and -6%, respectively. The result in test [5], in test [6], in test [7] and in test [8] was inactive.

With `COc1c(C2CCN(CCCCNC(=O)c3oc(-c4ccc(Cl)cc4)cc3CO)CC2)ccc2c1CCCC2`, the growth inhibition in test [1] is 95% (active); in test [4], 102% (active). The inhibition in test [2] is 80% (active); in test [3] it was 4%. The outcome in test [5], in test [6], in test [7] and in test [8] was inactive.

`O=C(Nc1ccc(Cl)cc1)c1ccc(CN2CCCN(Cc3cccc(F)c3)CC2)cc1`: the growth inhibition is 8% in test [1] and 91% (active) in test [4]. Also, the results for the inhibition in test [2] and in test [3] were 59% (active) and 6%, respectively. The outcome in test [5], in test [6], in test [7] and in test [8] was inactive.

With `CN1CCN(c2ncnc3ccc(NC(=O)Nc4ccc(Cl)c(Cl)c4)cc23)CC1`, the figures for the growth inhibition in test [1] and in test [4] were 89% (active) and 100% (active), respectively. For the same molecule, the inhibition in test [2] is 7%; in test [3] it was -2%. Further, the outcome in test [5], in test [6], in test [7] and in test [8] was inactive.

With `Brc1ccc(Nc2nc(NCC3CCCO3)c3ccccc3n2)cc1` (stereo not given), the growth inhibition was 99% (active) in test [1] and 100% (active) in test [4]. In addition, the inhibition is 13% in test [2] and -3% in test [3]. For the same molecule, the outcome in test [5], in test [6], in test [7] and in test [8] was inactive.

Turning to `OCC1CCN(Cc2cccc(C#Cc3cc4ncnc(Nc5ccc(OCc6cccc(F)c6)c(Cl)c5)c4s3)n2)CC1`, the growth inhibition in test [1] was 95% (active); in test [4], 99% (active). Besides, the inhibition in test [2] was 41%; in test [3], 1%. In addition, the result in test [5], in test [6], in test [7] and in test [8] was inactive.

Take `Cc1cc(Nc2ccc(O)cc2)nc2cccc(O)c12`: the growth inhibition is 28% in test [1] and 99% (active) in test [4]. The inhibition in test [2] is 22%; in test [3] it was -6%. Besides, the outcome in test [5], in test [6], in test [7] and in test [8] was inactive.

The values are drawn from PubChem BioAssay.
